# Measured values published in PubChem BioAssay AID1508601 (ICCB-Longwood Screening Facility, Harvard Medical School, 2020).
# The whole screen tested about 5,700 compounds, of which about 85 (1%) were called active. No stated cut-off is given here; in the data, active means p53-positive nuclei above about 36% (passing the limit was not always enough); inactive means the rest. The entries come from a sample that favours actives as a whole.
# What was measured:
# [1] = p53 stabilisation in HPV-positive human cells, imaging, p53-positive nuclei imaging, 24 h, 48 h (AID 1508601); settings: 24/48 h
# [2] = molecular target: Cellular tumor antigen p53 (Homo sapiens) (UniProt P04637); assay: as above; settings: 24/48 h, stronger effect = higher value
# Chain of Cellular tumor antigen p53 (Homo sapiens) (P04637 whole entry, looked up): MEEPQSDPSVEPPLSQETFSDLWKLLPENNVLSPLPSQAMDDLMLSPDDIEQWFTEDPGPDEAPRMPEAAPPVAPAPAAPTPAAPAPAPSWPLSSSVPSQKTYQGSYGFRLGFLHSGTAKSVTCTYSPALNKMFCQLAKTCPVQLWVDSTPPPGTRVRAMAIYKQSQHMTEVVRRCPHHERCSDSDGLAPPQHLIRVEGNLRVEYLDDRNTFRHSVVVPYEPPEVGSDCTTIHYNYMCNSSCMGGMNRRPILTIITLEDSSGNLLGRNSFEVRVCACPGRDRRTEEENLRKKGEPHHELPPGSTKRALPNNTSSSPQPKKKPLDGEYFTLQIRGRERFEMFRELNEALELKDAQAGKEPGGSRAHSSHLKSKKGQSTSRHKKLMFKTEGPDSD
# [3] = measured here: cell number at 24 h, Library stock concentration: 80 uM
# [4] = measured here: cell number at 24 h, Library stock concentration: 400 uM
# [5] = measured here: cell number at 24 h, Library stock concentration: 2 mM
# [6] = measured here: cell number at 24 h, Library stock concentration: 3.33 mM
# [7] = measured here: cell number at 24 h, Library stock concentration: 10 mM
# [8] = measured here: cell number at 48 h, Library stock concentration: 80 uM
# [9] = measured here: cell number at 48 h, Library stock concentration: 400 uM
# [10] = measured here: cell number at 48 h, Library stock concentration: 2 mM
# [11] = measured here: cell number at 48 h, Library stock concentration: 3.33 mM
# [12] = measured here: cell number at 48 h, Library stock concentration: 10 mM
# [13] = Library stock concentration: 80 uM
# [14] = Library stock concentration: 400 uM
# [15] = Library stock concentration: 2 mM
# [16] = Library stock concentration: 3.33 mM
# [17] = Library stock concentration: 10 mM
# [18] = measured here: p53 positive nuclei at 24 h, Library stock concentration: 80 uM
# [19] = measured here: p53 positive nuclei at 24 h, Library stock concentration: 400 uM
# [20] = measured here: p53 positive nuclei at 24 h, Library stock concentration: 2 mM
# [21] = measured here: p53 positive nuclei at 24 h, Library stock concentration: 3.33 mM
# [22] = measured here: p53 positive nuclei at 24 h, Library stock concentration: 10 mM
# [23] = measured here: cell number at 24 h, concentration not given here
# [24] = measured here: cell number at 48 h, concentration not given here
# [25] = measured here: p53 positive nuclei at 24 h, concentration not given here
structure (smiles),measurement,setting,value
CC(C)N(CCCNC(=O)Nc1ccc(C(C)(C)C)cc1)CC1OC(n2cc(Br)c3c(N)ncnc32)C(O)C1O (stereo unspecified),"nuclei count, normalised",[1]; [3],105%
same,"nuclei count, normalised",[1]; [4],101%
same,"nuclei count, normalised",[1]; [5],103%
same,"nuclei count, normalised",[1]; [6],115%
same,"nuclei count, normalised",[1]; [7],101%
same,"nuclei count, normalised",[1]; [8],98.8%
same,"nuclei count, normalised",[1]; [9],96.7%
same,"nuclei count, normalised",[1]; [10],94.7%
same,"nuclei count, normalised",[1]; [11],110%
same,"nuclei count, normalised",[1]; [12],99.9%
same,"p53-positive nuclei, normalised",[2]; [13],-0.0631% (inactive)
same,"p53-positive nuclei, normalised",[2]; [14],0.111% (inactive)
same,"p53-positive nuclei, normalised",[2]; [15],0.291% (inactive)
same,"p53-positive nuclei, normalised",[2]; [16],-0.109% (inactive)
same,"p53-positive nuclei, normalised",[2]; [17],0.13% (inactive)
same,"p53-positive nuclei, normalised",[2]; [18],-0.167%
same,"p53-positive nuclei, normalised",[2]; [19],0.0144%
same,"p53-positive nuclei, normalised",[2]; [20],-0.162%
same,"p53-positive nuclei, normalised",[2]; [21],-0.283%
same,"p53-positive nuclei, normalised",[2]; [22],-0.163%
CCCC1CC(C(=O)NC(C(C)O)[C@@H]2OC(SC)C(O)C(O)C2O)N(C)C1 (stereo partly specified),"nuclei count, normalised",[1]; [6],101%
same,"nuclei count, normalised",[1]; [11],102%
same,"p53-positive nuclei, normalised",[2]; [16],-0.245% (inactive)
same,"p53-positive nuclei, normalised",[2]; [21],-0.267%
N#CSc1cc(SC#N)c(N)nc1N,"nuclei count, normalised","[1]; measured here: cell number at 24 h, Library stock concentration: 500 nM",108%
same,"nuclei count, normalised","[1]; measured here: cell number at 24 h, Library stock concentration: 1.5 uM",116%
same,"nuclei count, normalised","[1]; measured here: cell number at 24 h, Library stock concentration: 4.6 uM",121%
same,"nuclei count, normalised","[1]; measured here: cell number at 24 h, Library stock concentration: 13.7 uM",119%
same,"nuclei count, normalised","[1]; measured here: cell number at 24 h, Library stock concentration: 41 uM",107%
same,"nuclei count, normalised","[1]; measured here: cell number at 24 h, Library stock concentration: 123 uM",114%
same,"nuclei count, normalised","[1]; measured here: cell number at 24 h, Library stock concentration: 370 uM",114%
same,"nuclei count, normalised","[1]; measured here: cell number at 24 h, Library stock concentration: 1.111 mM",107%
same,"nuclei count, normalised",[1]; [6],97.4%
same,"nuclei count, normalised","[1]; measured here: cell number at 24 h, Library stock concentration: 3.333 mM",84.8%
same,"nuclei count, normalised",[1]; [7],45.2%
same,"nuclei count, normalised","[1]; measured here: cell number at 48 h, Library stock concentration: 500 nM",108%
same,"nuclei count, normalised","[1]; measured here: cell number at 48 h, Library stock concentration: 1.5 uM",111%
same,"nuclei count, normalised","[1]; measured here: cell number at 48 h, Library stock concentration: 4.6 uM",118%
same,"nuclei count, normalised","[1]; measured here: cell number at 48 h, Library stock concentration: 13.7 uM",113%
same,"nuclei count, normalised","[1]; measured here: cell number at 48 h, Library stock concentration: 41 uM",108%
same,"nuclei count, normalised","[1]; measured here: cell number at 48 h, Library stock concentration: 123 uM",113%
same,"nuclei count, normalised","[1]; measured here: cell number at 48 h, Library stock concentration: 370 uM",74.3%
same,"nuclei count, normalised","[1]; measured here: cell number at 48 h, Library stock concentration: 1.111 mM",74.4%
same,"nuclei count, normalised",[1]; [11],103%
same,"nuclei count, normalised","[1]; measured here: cell number at 48 h, Library stock concentration: 3.333 mM",62.1%
same,"nuclei count, normalised",[1]; [12],21.8%
same,"p53-positive nuclei, normalised",[2]; Library stock concentration: 500 nM,0.137% (inactive)
same,"p53-positive nuclei, normalised",[2]; Library stock concentration: 1.5 uM,-0.0213% (inactive)
same,"p53-positive nuclei, normalised",[2]; Library stock concentration: 4.6 uM,-0.102% (inactive)
same,"p53-positive nuclei, normalised",[2]; Library stock concentration: 13.7 uM,0.047% (inactive)
same,"p53-positive nuclei, normalised",[2]; Library stock concentration: 41 uM,0.227% (inactive)
same,"p53-positive nuclei, normalised",[2]; Library stock concentration: 123 uM,-0.098% (inactive)
same,"p53-positive nuclei, normalised",[2]; Library stock concentration: 370 uM,0.164% (inactive)
same,"p53-positive nuclei, normalised",[2]; Library stock concentration: 1.111 mM,0.121% (inactive)
same,"p53-positive nuclei, normalised",[2]; [16],0.00985% (inactive)
same,"p53-positive nuclei, normalised",[2]; Library stock concentration: 3.333 mM,0.39% (inactive)
same,"p53-positive nuclei, normalised",[2]; [17],46.6% (active)
same,"p53-positive nuclei, normalised","[2]; measured here: p53 positive nuclei at 24 h, Library stock concentration: 500 nM",0.00877%
same,"p53-positive nuclei, normalised","[2]; measured here: p53 positive nuclei at 24 h, Library stock concentration: 1.5 uM",-0.00152%
same,"p53-positive nuclei, normalised","[2]; measured here: p53 positive nuclei at 24 h, Library stock concentration: 4.6 uM",0.0386%
same,"p53-positive nuclei, normalised","[2]; measured here: p53 positive nuclei at 24 h, Library stock concentration: 13.7 uM",-0.00721%
same,"p53-positive nuclei, normalised","[2]; measured here: p53 positive nuclei at 24 h, Library stock concentration: 41 uM",0.497%
same,"p53-positive nuclei, normalised","[2]; measured here: p53 positive nuclei at 24 h, Library stock concentration: 123 uM",0.0549%
same,"p53-positive nuclei, normalised","[2]; measured here: p53 positive nuclei at 24 h, Library stock concentration: 370 uM",-0.0579%
same,"p53-positive nuclei, normalised","[2]; measured here: p53 positive nuclei at 24 h, Library stock concentration: 1.111 mM",0.00745%
same,"p53-positive nuclei, normalised",[2]; [21],-0.237%
same,"p53-positive nuclei, normalised","[2]; measured here: p53 positive nuclei at 24 h, Library stock concentration: 3.333 mM",0.112%
same,"p53-positive nuclei, normalised",[2]; [22],76.7%
CC/C=C\C/C=C\C/C=C\C/C=C\C/C=C\CCCCCC(=O)O,"nuclei count, normalised",[1]; [23],100%
same,"nuclei count, normalised",[1]; [24],102%
same,"p53-positive nuclei, normalised",[2]; concentration not given here,0.209% (inactive)
same,"p53-positive nuclei, normalised",[2]; [25],-0.0279%
CC(Oc1ccc2c(c1)OCO2)C(=O)N(Cc1nccn1C)C(C)C (stereo unspecified),"nuclei count, normalised",[1]; [23],101%
same,"nuclei count, normalised",[1]; [24],109%
same,"p53-positive nuclei, normalised",[2]; concentration not given here,-0.128% (inactive)
same,"p53-positive nuclei, normalised",[2]; [25],0.148%
CCCCc1ccc(N=CNO)c(C)c1,"nuclei count, normalised",[1]; [3],102%
same,"nuclei count, normalised",[1]; [4],87.8%
same,"nuclei count, normalised",[1]; [5],104%
same,"nuclei count, normalised",[1]; [7],97.5%
same,"nuclei count, normalised",[1]; [23],112%
same,"nuclei count, normalised",[1]; [8],102%
same,"nuclei count, normalised",[1]; [9],96.8%
same,"nuclei count, normalised",[1]; [10],107%
same,"nuclei count, normalised",[1]; [12],103%
same,"nuclei count, normalised",[1]; [24],114%
same,"p53-positive nuclei, normalised",[2]; [13],-0.0421% (inactive)
same,"p53-positive nuclei, normalised",[2]; [14],-0.0681% (inactive)
same,"p53-positive nuclei, normalised",[2]; [15],-0.128% (inactive)
same,"p53-positive nuclei, normalised",[2]; [17],-0.158% (inactive)
same,"p53-positive nuclei, normalised",[2]; concentration not given here,-0.0134% (inactive)
same,"p53-positive nuclei, normalised",[2]; [18],-0.116%
same,"p53-positive nuclei, normalised",[2]; [19],0.0745%
same,"p53-positive nuclei, normalised",[2]; [20],0.0465%
same,"p53-positive nuclei, normalised",[2]; [22],0.123%
same,"p53-positive nuclei, normalised",[2]; [25],-0.0878%
